Data on 75 compounds can be found in PubChem BioAssay AID1159606 (Sanford-Burnham Center for Chemical Genomics, 2016).

Screen size: about 360,000 compounds; about 7,300 (2%) were called active. This excerpt belongs to a sample that is enriched for actives. Unmarked numbers belong to inactive results. No stated cut-off is given here; in the data, active means inhibition above about 50%; inactive means the rest.

The assay can be described thus: inhibitors of TWEAK-Fn14 signaling, primary screen, luciferase reporter cells, uHTS (AID 1159606). The conditions noted are these: TWEAK-stimulated Fn14 reporter cells, luciferase luminescence, 8 h; at 10 µM; hits give high values. Background: In a reporter assay the amount or activity of a reporter protein is the signal.
In the case of `O=Cc1cn(Cc2ccc(F)cc2Cl)c2ccccc12`, the inhibition is 56.5% (active).

Consider `O=C(NCC1=C(c2ccc3ccccc3c2)C[C@@H]2CC[C@H]1N2Cc1ccco1)c1cccs1`, for which the inhibition is -11.2%.

Take `CSc1nc2ccc(C)cc2c(=O)n1-c1cccnc1`: the inhibition was 0.75%.

With `C/C(=N/O)c1ccc2ccc3ccccc3c2c1`, the inhibition was 2.22%.

Consider `CCCCCCCCCCCCn1ccc(=N)cc1`, for which the inhibition is 74% (active).

On to `Cc1cc(C(=O)OCC(=O)Nc2c(F)cccc2F)c(C)n1C1CC1`, for which the inhibition was 4.53%.

Regarding `O=C(NC1CCCCC1)N1Cc2cc(N3CCCCC3)ccc2-n2nncc2C1`, the inhibition was -46.7%.

Consider `COc1ccccc1N1CCN(C(CNC(=O)Oc2ccccc2)c2cccnc2)CC1` (stereo not given), for which the inhibition is 3.6%.

Consider `CCOc1ccc(C2SCC(=O)Nc3c2c(C)nn3C2CCOC(C)(C)C2)cc1` (stereo not given), for which the inhibition was 7.72%.

As to `c1cc2c(cc1[C@H]1OC[C@H]3[C@@H]1CO[C@@H]3c1ccc3c(c1)OCO3)OCO2`, the inhibition is -20.1%.

Take `CC12CCC(O)CC1CCC1C2CCC2(C)C(C(=O)CC(O)C(F)(F)F)CCC12` (stereo not given): the inhibition is -91.4%.

With `O=C1NC(=O)C(CCOc2ccccc2)(CCc2ccccc2)C(=O)N1`, the inhibition was -21.8%.

In the case of `C[C@H]1CN([C@@H](C)CO)C(=O)CCCn2nncc2CO[C@H]1CN(C)C(=O)Oc1cccc2ccccc12`, the inhibition was 9.18%.

As to `CC(C)c1ccc(O)c(CN2CCN(c3ccccc3)CC2)c1`, the inhibition is 4.05%.

As for `Cc1cc2ccccn2c1C(C[N+](=O)[O-])c1c(F)cccc1Cl` (stereo not given), the inhibition was 102% (active).

On to `CCN1CC2C3CCC(C)(O3)C2C1` (stereo not given), for which the inhibition is 2.33%.

For the compound `CCOP(=O)(OCC)C(O)c1ccc(OC)cc1OC` (stereo not given), the inhibition is 3.38%.

For `CCNc1nc2[nH]c(=O)c3c(c2s1)OC(N)=C(C#N)C3c1cccs1` (stereo not given), the inhibition is 19.6%.

In the case of `CCCn1c(C(=O)c2ccccc2OC)nc2ccccc21`, the inhibition is -3.91%.

For the compound `CC(=CCOc1ccc2ccc(=O)oc2c1)C1=CC(=O)C(C)(C)O1`, the inhibition is 70.4% (active).

Turning to `CCC/C(=N\O)c1c[nH]c2ccccc12`, the inhibition was -11.5%.

On to `COc1cccc(-c2nc3ccc(N4CCN(C)CC4)cc3[nH]2)c1`, for which the inhibition is -27.5%.

Regarding `CC(=NCc1ccc2c(c1)OCO2)c1c(O)[nH]c(=O)[nH]c1=O`, the inhibition is -1.24%.

As for `Fc1cccc(F)c1CN1CCN(Cc2c(F)cccc2F)CC1`, the inhibition was 92.7% (active).

For `C[C@]12CCC3C(CC[C@H]4[C@H](O)[C@H](O)CC[C@]34C)C1CC[C@@H]2O` (stereo not given in full), the inhibition was -13.2%.

For `COc1ccccc1C1=NCc2nnc(CSC)n2-c2ccc(Cl)cc21`, the inhibition is 12.6%.

As to `Cc1ccc(N(C)C(=O)Oc2cccc3ccc(C)nc23)cc1`, the inhibition was -2.35%.

With `COc1ccccc1OC(=O)c1ccc(C)c(S(=O)(=O)N2CCOCC2)c1`, the inhibition was 5.54%.

For the compound `CN(C)C(=O)NC(O)C(Cl)(Cl)Cl` (stereo not given), the inhibition is 5.54%.

In the case of `CCOC(=O)[C@]12Cc3cc(OC)ccc3[C@H]1N(C(C)C)C(=O)c1ccccc12`, the inhibition was 25.1%.

`CC1C(=O)OC2CCN3CC=C(COC(=O)C(C)(O)C1(C)O)C23` (stereo not given): the inhibition was -18.7%.

On to `COc1ccc(C2C=C(C)Oc3c2c(=O)oc2ccccc32)cc1OC` (stereo not given), for which the inhibition was 1.69%.

As to `CN1CCN(Cc2ccccc2C(F)(F)F)CC1`, the inhibition was 0.88%.

Turning to `CCC(C)(O)C(=O)OC1C(=O)OC2CC3C(C)=CC(=O)C(O)C3(C)C3C4(O)OCC23C1C(C)C4O` (stereo not given), the inhibition is 99.5% (active).

Take `O=c1[nH]c(=O)n(-c2ccc(F)cc2)c(O)c1C=NCCN1CCCCC1`: the inhibition is 6.59%.

As to `CCOC(=O)C1=C(C)OC(N)=C(C(=O)OC)C12C(=O)Nc1ccc(Br)cc12` (stereo not given), the inhibition was -9.87%.

As to `Cc1cccc(-n2c(O)c(C=NC34CN5CN(CN(C5)C3)C4)c(=O)[nH]c2=O)c1`, the inhibition was -1.26%.

`COC(=O)C1=C(c2ccc(OCc3ccccc3)cc2)C[C@@H]2CC[C@H]1N2C(=O)NCc1cccc(F)c1`: the inhibition is 37.4%.

For `CCN1CCN(c2nc3c(c(=O)[nH]2)CCC3)CC1`, the inhibition was 14.3%.

Consider `CN1CCN(/N=C/c2c[nH]c3ccccc23)CC1`, for which the inhibition is 4.46%.

Turning to `CN(C)CC1Oc2ccccc2OC1(O)c1ccccc1` (stereo not given), the inhibition was 79.6% (active).

For the compound `CC[N+]1(C)CCCC(OC(=O)C(O)(c2ccccc2)c2ccccc2)C1` (stereo not given), the inhibition was -7.55%.

`O=c1[nH]c2ccccc2n1C1CCN(C(c2ccnc3ccccc23)c2nnnn2Cc2ccccc2)CC1` (stereo not given): the inhibition is 27.5%.

On to `Cc1ncoc1C(=O)NCC1=C(c2cccc3ccccc23)C[C@@H]2CC[C@H]1N2Cc1ccco1`, for which the inhibition was -0.7%.

In the case of `COC1=CC=C2[C@H]3Cc4ccc(OC)c5c4[C@@]2(CCN3C)C1O5` (stereo not given in full), the inhibition is -16%.

Turning to `COc1ccc2c(c1)NP(=S)(c1ccccc1)N2` (stereo not given), the inhibition was -0.5%.

With `CCN(CC)C(=O)Oc1ccc(NC(=O)N2CCOCC2)cc1`, the inhibition was 12.2%.

For the compound `C[C@]12CC[C@H](O)C[C@H]1CC[C@@H]1C2CC[C@]2(C)[C@@H](C3=CC(=O)OC3)[C@@H](O)C[C@]12O` (stereo not given in full), the inhibition was 56.4% (active).

Consider `COC(=O)C1=C(c2ccc(F)cc2F)C[C@@H]2CC[C@H]1N2C(=O)NC1CC1`, for which the inhibition is 10.7%.

As to `Cc1cccc(-n2c(C)nc3cc(C(=O)N4CCC5(CC4)OCCO5)ccc32)c1`, the inhibition is -8.93%.

As to `COC1C(O)C(C)OC(OC2CCC3(C=O)C(CCC4C3CCC3(C)C(C5=CC(=O)OC5)CCC43O)C2)C1O` (stereo not given), the inhibition was 80.6% (active).

Regarding `COC(=O)CN(CCCl)P1(=O)OCCCN1CCCl` (stereo not given), the inhibition is -6.99%.

With `CCOC(=O)[C@]12Cc3ccccc3[C@H]1N(C1CCCCC1)C(=O)c1cc(OC)ccc12`, the inhibition is 42.5%.

On to `Nc1ccc(Cc2ccc(N)c(Cl)c2)cc1Cl`, for which the inhibition is 7.24%.

For the compound `Cc1cc(N2C(=O)C3CCCN3C2c2ccc(Cl)c(Cl)c2)no1` (stereo not given), the inhibition was -3.31%.

Regarding `O=C1NC(=O)N(CCc2ccc(F)cc2)C(=O)/C1=C/C=C/c1ccccc1`, the inhibition is 79.4% (active).

For the compound `COCc1cc(OC(=O)N(C)C)nc(-c2ccc(C)c(Cl)c2)n1`, the inhibition was 6.49%.

Turning to `COc1ccc2[nH]c3c(c2c1)CCN[C@H]3C`, the inhibition is 75.7% (active).

As for `O=C1NC(=O)C(C/C=C/c2ccccc2)C(=O)N1`, the inhibition is 0.48%.

Regarding `Cc1ccc(P(=S)(c2ccc(C)o2)N2CCOCC2)o1`, the inhibition is 73.2% (active).

Take `CC(=O)OC1C2(CC3N4C(=O)C5(CO)SSC4(CC31O)C(=O)N5C)OC(C)C(C)(C)C2=O` (stereo not given): the inhibition was 107% (active).

For `CN(C)c1ccc(/C=C2\CC3C4CC=C5CC(O)CCC5(C)C4CCC3(C)C2=O)cc1` (stereo not given), the inhibition is -57.2%.

Regarding `NC(=O)Nc1cccc(C(F)(F)F)c1`, the inhibition was -2.53%.

Take `C[C@]12CCC3C(CC[C@H]4[C@H](O)[C@H](O)CC[C@]34C)C1CCC2=O` (stereo not given in full): the inhibition was 96.5% (active).

`CNC(=O)O/N=C(\N)Cc1csc2ccccc12`: the inhibition is 16.5%.

As for `Cc1ccc2c(c1)=C/C(=C\c1c(O)[nH]c(=O)[nH]c1=O)C(=O)N=2`, the inhibition is -3.63%.

As to `N#CC1=C(N)Oc2c(c(=O)oc3ccccc23)C1c1ccccc1OC(=O)c1cccs1` (stereo not given), the inhibition is 51.3% (active).

Take `CCC(=O)OC(Cc1ccccc1)(c1ccccc1)C(C)CN(C)C` (stereo not given): the inhibition is 3.52%.

Regarding `OC1/C(=C/c2ccc(C(F)(F)F)cc2)N2CCC1CC2` (stereo not given), the inhibition was -3%.

On to `CCN(N=Nc1nonc1OC)c1nonc1OC`, for which the inhibition is -11.1%.

With `CN(C)C(=O)Oc1cc(=O)n2c3c(cccc13)CCC2`, the inhibition is 30.3%.

Take `C[C@]12CC[C@H](O)CC1=C([N+](=O)[O-])CC1C2CC[C@@]2(C)C1CC[C@@H]2O` (stereo not given in full): the inhibition is 1.49%.

In the case of `COC(=O)C1=C(c2ccc3ccccc3c2)C[C@@H]2CC[C@H]1N2C(=O)NCCO`, the inhibition is 6.86%.

`Cc1cccc(NC(=O)N2CC3CC(C2)c2cccc(=O)n2C3)c1` (stereo not given): the inhibition was 3.66%.

With `CC(=O)c1ccc(OC(NC(=O)Cc2ccccc2)C(Cl)(Cl)Cl)cc1` (stereo not given), the inhibition is -4.23%.

As a reminder, the inhibition is the change of the read-out against control, counted positive when it falls.
